# Bioassay records: PubChem, National Center for Advancing Translational Sciences (NCATS)
# G9a block: inhibitors of human histone lysine methyltransferase G9a. Q96KQ7. G9a H3K9 monomethylation, AlphaScreen, 2 h. 350,000 compounds, 8.8% hits. Potency, µM (highest dose often 102 µM), without a hit: top-dose activity, negative = inhibition, hits mostly inhibitors; also: % is scaled to controls: 0 for no effect and ±100 for the full control effect; nearly all actives have a fitted effect of over 75% in size
#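 Quantitative HTS format: methyltransferase activity on a biotin-tagged H3K9 peptide is measured by AlphaScreen, using a rabbit anti-monomethyl-H3K9 antibody with streptavidin donor and anti-IgG acceptor beads. Final levels are 20 nM enzyme, 500 nM peptide, 20 uM SAM; 2 h RT.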
# GLS inh: blocks human kidney-isoform glutaminase activity | O94925 | GLS enzymatic activity, qHTS titration | Potency, µM (doses to about 45.5 µM), without a hit: top-dose activity change, negative = inhibition, actives largely listed as inhibitors | 410,000 compounds, 0.21% hits | AID 624170; also: % is scaled to controls: 0 for no effect and ±100 for the full control effect
#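 Read-out is an Amplex red fluorescence increase coupled through glutamate oxidase and HRP, measured before and after 30 min room-temperature incubation. hKGA is in 45 mM KH2PO4 (pH 8.2) with 0.02% Tween-20; glutamine added as 1mM solution.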
# BAZ2B inh: inhibitors of human BAZ2B bromodomain. Q9UIF8. AlphaScreen BAZ2B-H3K14Ac peptide displacement. Potency, µM (titrated, usually from 114 µM), for the others: at the top dose activity change, negative = inhibition, actives largely listed as inhibitors. 360,000 compounds, 4.4% hits. AID 504333; also: % is scaled to controls: 0 for no effect and ±100 for the full control effect; nearly all actives have a fitted effect of over 60% in size
#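 AlphaScreen luminescence quantifies BAZ2B engagement of H3K14Ac peptide; the protein and biotinylated peptide are both at 50 nM final, buffer PBS pH 7.4 with 0.01% Tween-20, all steps at room temperature.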
# L3MBTL1 block: blocks human L3MBTL1. AID 485360. 230,000 compounds, 0.66% hits. AlphaScreen L3MBTL1–H3K9me1 peptide binding. Q9Y468. Potency, µM (top dose mostly 57.1 µM), for inactives: top-dose activity, negative = inhibition, actives largely listed as inhibitors; also: % is scaled to controls: 0 for no effect and ±100 for the full control effect; nearly all actives have a fitted effect of over 60% in size
#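 Displacement of a biotinylated histone H3(1-15) peptide monomethylated at Lys9 (75 nM) from L3MBTL1 (50 nM) was measured by AlphaScreen after a 30 min room-temperature compound incubation; cefsulodin titration served as intraplate control.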
# JMJD2A Tudor inh: inhibitors of human JMJD2A Tudor domain; O75164; AID 504339; Potency, µM (highest dose often 114 µM), for the others: top-dose activity change, negative = inhibition, hits mostly inhibitors; 390,000 compounds, 4.4% hits; AlphaScreen JMJD2A-Tudor / H3K4me3 peptide binding; also: % is scaled to controls: 0 for no effect and ±100 for the full control effect; nearly all actives have a fitted effect of over 50% in size
# HP1b binding inh: inhibitors of HP1-beta chromodomain binding to methylated histone tails; P83916; AlphaScreen HP1-beta / biotin-H3K9me3 peptide binding; Potency, µM (highest dose often 114 µM), for inactives: top-dose activity change, negative = inhibition, actives largely listed as inhibitors; 390,000 compounds, 0.56% hits; also: nearly all actives have a fitted effect of over 70% in size
#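 HP1-beta protein (50 nM final) preincubated 30 min at room temperature with biotinylated H3(1-18)K9me3 peptide (50 nM) in PBS pH 7.4, 0.01% Tween-20, then compound added for 30 min. AlphaScreen streptavidin donor/nickel chelate acceptor beads (10 ug/mL final), 30 min dark, luminescence read.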
# An asterisk follows results filed as active; ? = inconclusive; . = not tested or not shown; [ ] = dose if it differs, or a comment. Hits are enriched below; roughly 10% of the tested compounds scored in any of these assays. Calls follow the shape of the dose curve; as a rule, active = well fitted curve in the direction sought with a large enough effect; inconclusive = small, poorly fitted or top-dose-only effect, or another doubt; inactive = no such curve, though single readings can be large; an effect the other way counts as inactive or inconclusive. Potency is read from the fitted curve at half-maximal effect.
SMILES,G9a block,GLS inh,BAZ2B inh,L3MBTL1 block,JMJD2A Tudor inh,HP1b binding inh
Clc1ccc(C2CC(c3ccccc3)Nc3ncnn32)cc1 (stereo not given),-3%[59 µM],-5%,4%,-3%,-13%,25%
CC(c1ccccc1)n1c(-c2ccncc2)n[nH]c1=S (stereo not given),2.5µM*,6%,5%,.,18µM*,15%
CCc1ccc(OCC(=O)N/N=C2\CC(=O)c3ccccc32)cc1,13µM*,.,-29%,.,.,.
Cc1cccc2nc(CSCc3ccco3)cn12,45µM*,-12%,?,?,-34%,4%
COc1cc(C2C(C#N)=C(N)Oc3cc(C)oc(=O)c32)cc2c1OCO2 (stereo not given),?,-7%,56µM*,.,-15%[57.1 µM],19%
C[C@@H]1CC[C@]2(C(=O)O[C@@H]3O[C@H](CO)[C@@H](O)[C@H](O)[C@H]3O)CC[C@]3(C)C(=CCC4[C@@]5(C)C[C@@H](O)[C@H](O)[C@@](C)(C(=O)O[C@@H]6[C@H](O)C[C@@]7(C)C(CC[C@]8(C)C7CC=C7[C@H]9[C@](C(=O)O[C@@H]%10O[C@H](CO)[C@@H](O)[C@H](O)[C@H]%10O)(CC[C@@H](C)[C@@]9(C)O)CC[C@]78C)[C@@]6(CO)C(=O)O)C5CC[C@]43C)[C@@H]2[C@]1(C)O (stereo not given in full),.,7.1µM*,.,33%,-13%,21%
O=C(NCC(c1ccco1)N1CCCCC1)c1ccc2c(c1)S(=O)(=O)c1ccccc1C2=O (stereo not given),40µM*,-12%,?,.,?,6%
CCOc1cc(CN2CCN(c3ccc(C(C)=O)cc3)CC2)ccc1OC,32µM*,4%,56µM*,-1%,1.4µM*,?
CCOc1cc(C(=O)Nc2cc3c(cc2N2CCCC2)n(C)c(=O)c(=O)n3C)cc(OCC)c1OCC,10µM*,-8%,-21%,.,-22%,25%
Cc1ccc(NC(=O)N2CCc3c(sc4c3CCCC4)C2c2ccccc2)cc1F (stereo not given),-2%[12.7 µM],-1%,-38%,.,-6%,24%
CCOCCCNCC(=O)NC1(C)C2CCC(C2)C1(C)C (stereo not given),?,15%,56µM*,.,6.3µM*,-57%
CCc1cccc(C)c1NC(=O)Cn1ccn(-c2cccc(OC)c2)c(=O)c1=O,-3%[59 µM],4%,2%,.,6%,27%
CC(C)CC(NC(=O)c1cccs1)c1nnc(SCc2ccc(Cl)c(Cl)c2)n1C (stereo not given),-13%[59 µM],-1%,-22%,9%,-12%[57.1 µM],27%
O=C(CN1CCOCC1)NNc1c2ccccc2nc2ccccc12,.,32%,-7%,38%,?,10%
CCC(=O)Nc1cc(-c2cccc(C)c2)nn1-c1ccccc1,18%[59 µM],-12%,11%,.,-5%,15%[57 µM]
CCOc1ccc(-n2cc(-c3ccccc3)c3c(NCc4ccc(F)cc4)ncnc32)cc1,-1%[59 µM],8%,?,.,-32%,19%
c1ccc(-c2nn3c(-c4ccco4)nnc3s2)nc1,40µM*,-9%,-38%,-11%,-12%,60%
COc1cc(OC)cc(C(=O)Oc2ccc(/C=N/Nc3nc4ccccc4s3)cc2OC)c1,28µM*,-1%,-11%,-6%,-29%,1%
COc1ccc(-c2c(C)c3ccc(O)c(CN4CCCC(C)C4)c3oc2=O)cc1OC (stereo not given),10%[59 µM],0%,?,.,5%,23%[57 µM]
COc1cccc(-c2noc(Cn3nc(C)c([N+](=O)[O-])c3C)n2)c1,40µM*,-9%,0%,-6%,-12%,-12%
O=C(Nc1ccc(/C=C/c2ccc(NC(=O)c3cc(S(=O)(=O)O)c4cccnc4c3O)cc2S(=O)(=O)O)c(S(=O)(=O)O)c1)c1cc(S(=O)(=O)O)c2cccnc2c1O,.,-117%,.,.,.,.
CC(Oc1ccccc1)C(=O)Nc1nc(-c2ccncc2)cs1 (stereo not given),-9%[12.7 µM],7%,3%,0%,-10%,31%
O=C(c1ccc2c(c1)N(Cc1ccccc1)C(=O)c1ccccc1S2(=O)=O)N1CCN(c2ccccc2)CC1,-39%[59 µM],-4%,?,.,-26%,18%
COc1ccc2c(c1)c1c(c(=O)n(CCc3ccccc3)c(=O)n1Cc1ccc(F)cc1)n2C,-29%[59 µM],7%,-9%,.,2%,30%
COCc1cc(=O)[nH]c(/N=C(\N)Nc2cccc(Cl)c2)n1,18µM*,0%,-28%,0%,-6%[11.4 µM],29%
COc1cccc(CNCc2cccc(OC)c2O)c1O,.,56%,.,.,-15%,9%
Cc1cc(O)c(CN2CCN(c3ccc(F)cc3)CC2)c2oc(=O)cc(C)c12,-8%[59 µM],3%,-7%,.,-14%,22%
COc1ccc(OCc2cc(C(=O)O)c(C)o2)cc1,45µM*,.,79µM*,?,.,.
